Source: PubChem BioAssay (NCI)
The panel holds about 83,000 compounds, 20% with a hit somewhere; the sample as a whole holds those more often.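 How to read the values: 0–100, growth inhibition (40 = 60% inhibited); 0, no net growth; -100 to 0, cell death (-40 = 40% of starting cells died; -100 = all dead).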 Unmarked numbers belong to inactive results. Calls of active or inactive are those of the source. The calls were made as follows: active = growth percent below 10; inactive = the rest.

Assays:
Test in all cases: NCI-60 one-dose screen, 48 h (100 = growth as untreated, 0 = no growth, -100 = all killed)
Settings in all cases: 10 µM unless noted
NCI-H23 lung = tested on: NCI-H23 lung
NCI-H226 lung = tested on: NCI-H226 lung
NCI-H322M lung = tested on: NCI-H322M lung
HOP-62 NSCLC = tested on: HOP-62 NSCLC
NCI-H460 lung = tested on: NCI-H460 lung
HOP-92 NSCLC = tested on: HOP-92 NSCLC
NCI-H522 lung = tested on: NCI-H522 lung
A549/ATCC NSCLC = tested on: A549/ATCC NSCLC
786-0 renal = tested on: 786-0 renal
COLO 205 colon = tested on: COLO 205 colon
DU-145 prostate = tested on: DU-145 prostate
K-562 leukemia = tested on: K-562 leukemia
MALME-3M melanoma = tested on: MALME-3M melanoma
MDA-MB-231 breast = tested on: MDA-MB-231 breast
RXF 393 renal = tested on: RXF 393 renal
SF-268 CNS = tested on: SF-268 CNS
SF-295 CNS = tested on: SF-295 CNS
SF-539 CNS = tested on: SF-539 CNS
UACC-257 melanoma = tested on: UACC-257 melanoma
M14 melanoma = tested on: M14 melanoma

Compound | growth (NCI-H23 lung) | growth (NCI-H226 lung) | growth (NCI-H322M lung) | growth (HOP-62 NSCLC) | growth (NCI-H460 lung) | growth (HOP-92 NSCLC) | growth (NCI-H522 lung) | growth (A549/ATCC NSCLC) | growth (786-0 renal) | growth (COLO 205 colon) | growth (DU-145 prostate) | growth (K-562 leukemia) | growth (MALME-3M melanoma) | growth (MDA-MB-231 breast) | growth (RXF 393 renal) | growth (SF-268 CNS) | growth (SF-295 CNS) | growth (SF-539 CNS) | growth (UACC-257 melanoma) | growth (M14 melanoma)
COc1ccc(-n2cc(-c3ccccc3)c3c(SCC(=O)N/N=C/c4ccc([N+](=O)[O-])cc4)ncnc32)cc1 | 88.9% | 84.2% | 106% | 100% | 113% | 98.3% | 91.5% | 105% | 95.3% | 109% | 114% | 110% | 110% | 102% | 113% | 98.5% | 105% | 97.9% | 107% | 108%
COc1ccc(-c2nn(-c3ccccc3)cc2/C=C2\SC(=O)NC2=O)cc1 | 94.8% | 98.9% | 117% | 101% | 97.5% | 96.6% | 81.6% | 105% | 81.1% | 123% | 109% | 86.7% | 112% | 84.4% | 114% | 96.9% | 92% | 96.8% | 110% | 102%
CCOC(=O)Cc1cnn(C)c1NC(=O)c1ccc(Cl)cc1NC(C)=O | 104% | 98.6% | 79.1% | 96.4% | 119% | 91.4% | 95.4% | 103% | 98.4% | 110% | 110% | 103% | 105% | 112% | 115% | 98.7% | 101% | 101% | 105% | 101%
COc1cc2c(c(OC)c1OC)-c1ccc(N=NC(N)=S)c(=O)cc1[C@@H](NC(C)=O)CC2 | 1.29% (active) | 41.8% | 36.5% | 7.96% (active) | 3.1% (active) | 69.6% | -59.8% (active) | 15% | 9.81% (active) | -73.6% (active) | -40.1% (active) | 9.08% (active) | 61.2% | 9.7% (active) | -13.5% (active) | 9.15% (active) | 6.76% (active) | 1.01% (active) | 49.5% | -39.1% (active)
COc1ccc(S(=O)(=O)NCCNc2nccc(-c3c(-c4cccc([N+](=O)[O-])c4)nc4sccn34)n2)cc1 | 93.1% | 82.2% | 97.5% | 99.3% | 87.3% | 87.5% | 86% | 80.2% | 87.9% | 95.1% | 80% | 76.1% | 111% | 82.9% | 78% | 66.4% | 90.6% | 99.3% | 106% | 102%
CCOC(=O)c1cnc2ccc(OC)cc2c1Nc1cccc(S(=O)(=O)NC)c1 | 91.8% | 108% | 99.8% | 99.6% | 114% | 112% | 99.8% | 103% | 77.1% | 134% | 102% | 92.8% | 105% | 100% | -4.54% (active) | 86.2% | 54.7% | 50.1% | 112% | 115%
OCC1C2C=CC(C2)C1CO (stereo not given) | 108% | 109% | 114% | 90.9% | 121% | 60.5% | 97% | 89% | 101% | 191% | 106% | 112% | 105% | 103% | 113% | 106% | 104% | 126% | 101% | 99.9%
O=C1CCc2c(sc3[nH]c(=S)n(Cc4ccccc4)c(=O)c23)C1 | 0.541% (active) | 51.2% | 30.1% | 10.2% | 3.94% (active) | -19.5% (active) | 2.03% (active) | 13.9% | 30.9% | 32.3% | 64.1% | 11.5% | 69% | 16.5% | 20.8% | 19.4% | -13.9% (active) | -12.6% (active) | 29.1% | 18.9%
CCCCCCCCCCCCCCCCCCNC(=O)[C@H]1CSC(c2ccc(F)c(OC)c2)N1 (stereo not given in full) | 5.24% (active) | -69% (active) | -22.2% (active) | -97.6% (active) | -77.7% (active) | -5.83% (active) | 7.12% (active) | -12.9% (active) | -10.6% (active) | 20.1% | 26.5% | -56.3% (active) | -91.2% (active) | -83.4% (active) | -93.6% (active) | -69.9% (active) | 30.8% | -61.9% (active) | -61.7% (active) | -90.8% (active)
COc1ccc(S(=O)(=O)NCCCNc2nccc(-c3c(-c4cccc(N)c4)nc4sccn34)n2)cc1 | 97.4% | 89.4% | 101% | 117% | 97.1% | 92.8% | 101% | 99.7% | 92.1% | 75.8% | 92.1% | 69.7% | 103% | -61.7% (active) | 96.1% | 87.6% | 102% | 101% | 113% | 80.8%
c1ccc(Sc2ncnc3ccccc23)cc1 | 70.2% | 82.2% | 79.9% | 99.4% | 89.9% | 48.9% | 82.8% | 90.4% | 87.6% | 108% | 89.3% | 71.4% | 64.1% | 93% | 83.1% | 70% | 93.7% | 89% | 70.5% | 71%
O=C1C(=O)N(CCCCn2cc(CO)nn2)c2ccccc21 | 98.2% | 97.4% | 108% | 96.3% | 101% | 106% | 90.1% | 104% | 99.9% | 111% | 108% | 98.4% | 97.7% | 98.2% | 99.7% | 101% | 102% | 101% | 105% | 94.5%
CCNS(=O)(=O)c1ncnc2nc[nH]c12 | 97.1% | 120% | 111% | 105% | 104% | 98.6% | 88.5% | 119% | 104% | 112% | 102% | 109% | 116% | 119% | 122% | 132% | 109% | 95.9% | 126% | 119%
Cc1cc(Cl)ccc1Nc1nc(C(F)(F)F)ccc1C(=O)N/N=C/c1ccc(F)cc1 | 16.4% | 22.9% | 9.9% (active) | 5.92% (active) | 2.29% (active) | -18.1% (active) | -9.21% (active) | 16.5% | -50.7% (active) | 13.9% | 35.2% | 5.33% (active) | 6.12% (active) | -9.74% (active) | 17.8% | 19.6% | 17.4% | 24.6% | 8.52% (active) | 2.84% (active)
C=C1CC2(OC1=O)C(=O)N(CCCCCCCCCCCCN1C(=O)C3(CC(=C)C(=O)O3)c3ccccc31)c1ccccc12 (stereo not given) | 84.6% | 78.6% | 95.1% | 94.1% | 73.1% | 42.2% | 16.2% | 97.6% | 99.1% | 82.6% | 98.7% | 6.7% (active) | 75.5% | 55.8% | 52.8% | 93% | 97.6% | 87.3% | 94.9% | 79.4%
Nc1nc2ccc(-c3nc4ccc5[nH]ncc5c4c4c3CCC4)cc2s1 | 24.2% | 22.7% | 25.8% | 3.53% (active) | 2.53% (active) | -4.3% (active) | -29.4% (active) | 32.2% | 25.6% | -2.69% (active) | 16.5% | 19.4% | -2.7% (active) | 42.2% | -21.9% (active) | 37.7% | 13.6% | 3.96% (active) | 36.9% | 29.1%
